# Results taken from ChEMBL document CHEMBL2218924, “A broad activity screen in support of a chemogenomic map for kinase signalling research and drug discovery” (Biochem J, 2013).
# Key:
# [1] = biological target: Protein kinase C eta type (Homo sapiens) (UniProt P24723); details: at 1 µM
# [2] = biological target: Protein kinase C eta type (Homo sapiens) (UniProt P24723); details: at 10 µM
# [3] = biological target: Protein kinase C theta type (Homo sapiens) (UniProt Q04759); details: at 1 µM
# [4] = biological target: Protein kinase C theta type (Homo sapiens) (UniProt Q04759); details: at 10 µM
# [5] = biological target: T1, Protein kinase C iota type (Homo sapiens) (UniProt P41743); details: at 1 µM
# T1 sequence (whole entry): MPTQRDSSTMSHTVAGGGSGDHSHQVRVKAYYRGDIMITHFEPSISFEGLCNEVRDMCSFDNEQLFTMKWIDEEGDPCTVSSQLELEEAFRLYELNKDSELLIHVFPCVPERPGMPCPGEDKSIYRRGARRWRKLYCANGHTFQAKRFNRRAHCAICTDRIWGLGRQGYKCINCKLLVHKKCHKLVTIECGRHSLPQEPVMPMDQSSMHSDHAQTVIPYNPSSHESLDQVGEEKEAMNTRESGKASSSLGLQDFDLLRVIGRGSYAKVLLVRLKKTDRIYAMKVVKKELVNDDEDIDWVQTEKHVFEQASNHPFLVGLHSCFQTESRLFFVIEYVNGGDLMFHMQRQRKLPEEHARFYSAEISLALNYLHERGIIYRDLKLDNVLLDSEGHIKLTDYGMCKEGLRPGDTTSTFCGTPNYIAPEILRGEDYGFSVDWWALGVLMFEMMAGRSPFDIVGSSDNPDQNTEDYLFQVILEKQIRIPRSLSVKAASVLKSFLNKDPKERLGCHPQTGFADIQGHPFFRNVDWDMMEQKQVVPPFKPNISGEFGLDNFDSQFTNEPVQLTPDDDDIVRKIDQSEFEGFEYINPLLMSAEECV
# [6] = biological target: T1, Protein kinase C iota type (Homo sapiens); details: at 10 µM
# [7] = biological target: T2, Serine/threonine-protein kinase D1 (Homo sapiens) (UniProt Q15139); details: at 1 µM
# T2 sequence (whole entry): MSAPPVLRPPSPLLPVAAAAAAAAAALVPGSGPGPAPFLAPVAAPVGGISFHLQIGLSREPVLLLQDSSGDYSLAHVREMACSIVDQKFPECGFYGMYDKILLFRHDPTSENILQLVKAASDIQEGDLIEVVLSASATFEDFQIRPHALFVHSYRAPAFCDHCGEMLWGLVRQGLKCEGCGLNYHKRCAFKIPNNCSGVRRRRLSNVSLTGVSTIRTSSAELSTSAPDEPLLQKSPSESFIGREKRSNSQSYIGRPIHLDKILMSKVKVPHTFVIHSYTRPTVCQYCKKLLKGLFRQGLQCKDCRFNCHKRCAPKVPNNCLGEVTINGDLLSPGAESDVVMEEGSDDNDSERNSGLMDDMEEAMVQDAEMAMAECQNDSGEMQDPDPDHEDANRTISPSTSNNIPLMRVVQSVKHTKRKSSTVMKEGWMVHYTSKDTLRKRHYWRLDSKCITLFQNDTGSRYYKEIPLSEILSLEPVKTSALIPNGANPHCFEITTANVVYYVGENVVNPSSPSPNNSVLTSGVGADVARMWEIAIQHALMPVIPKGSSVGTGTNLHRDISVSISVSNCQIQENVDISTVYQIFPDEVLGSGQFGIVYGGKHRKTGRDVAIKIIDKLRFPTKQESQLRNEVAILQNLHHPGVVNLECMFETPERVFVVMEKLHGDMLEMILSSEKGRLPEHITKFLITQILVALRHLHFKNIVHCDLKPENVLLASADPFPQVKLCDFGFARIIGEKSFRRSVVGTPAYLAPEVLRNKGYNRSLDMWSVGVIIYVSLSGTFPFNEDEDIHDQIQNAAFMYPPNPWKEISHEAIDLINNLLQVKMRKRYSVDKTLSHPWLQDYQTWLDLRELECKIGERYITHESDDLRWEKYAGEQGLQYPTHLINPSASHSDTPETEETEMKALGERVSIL
# [8] = biological target: T2, Serine/threonine-protein kinase D1 (Homo sapiens); details: at 10 µM
# [9] = biological target: T3, Serine/threonine-protein kinase D2 (Homo sapiens) (UniProt Q9BZL6); details: at 1 µM
# T3 sequence (whole entry): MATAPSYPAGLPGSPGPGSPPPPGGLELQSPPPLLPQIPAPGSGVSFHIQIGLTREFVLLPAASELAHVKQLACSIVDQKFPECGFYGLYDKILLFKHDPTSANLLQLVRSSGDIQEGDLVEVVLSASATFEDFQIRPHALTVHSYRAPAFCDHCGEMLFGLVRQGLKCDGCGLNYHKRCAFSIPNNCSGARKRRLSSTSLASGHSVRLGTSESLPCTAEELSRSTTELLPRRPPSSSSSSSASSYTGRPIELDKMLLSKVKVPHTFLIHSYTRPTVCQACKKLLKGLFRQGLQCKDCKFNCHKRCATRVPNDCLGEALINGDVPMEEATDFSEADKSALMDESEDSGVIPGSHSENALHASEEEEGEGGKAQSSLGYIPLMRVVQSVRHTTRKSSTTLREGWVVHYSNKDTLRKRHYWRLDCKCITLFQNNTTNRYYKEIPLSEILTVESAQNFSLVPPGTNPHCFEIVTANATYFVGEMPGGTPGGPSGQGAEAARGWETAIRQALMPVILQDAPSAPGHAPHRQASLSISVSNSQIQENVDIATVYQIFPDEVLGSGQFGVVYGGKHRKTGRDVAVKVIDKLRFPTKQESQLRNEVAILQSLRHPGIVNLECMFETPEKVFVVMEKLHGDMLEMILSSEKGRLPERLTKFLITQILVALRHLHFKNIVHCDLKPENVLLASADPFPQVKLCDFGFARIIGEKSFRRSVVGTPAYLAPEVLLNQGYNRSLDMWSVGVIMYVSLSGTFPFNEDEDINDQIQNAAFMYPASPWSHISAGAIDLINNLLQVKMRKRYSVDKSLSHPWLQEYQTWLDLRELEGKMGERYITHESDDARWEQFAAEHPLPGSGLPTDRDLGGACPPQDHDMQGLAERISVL
# [10] = biological target: T3, Serine/threonine-protein kinase D2 (Homo sapiens); details: at 10 µM
# [11] = biological target: T4, cGMP-dependent protein kinase 1 (Homo sapiens) (UniProt Q13976); details: at 1 µM
# T4 sequence (whole entry): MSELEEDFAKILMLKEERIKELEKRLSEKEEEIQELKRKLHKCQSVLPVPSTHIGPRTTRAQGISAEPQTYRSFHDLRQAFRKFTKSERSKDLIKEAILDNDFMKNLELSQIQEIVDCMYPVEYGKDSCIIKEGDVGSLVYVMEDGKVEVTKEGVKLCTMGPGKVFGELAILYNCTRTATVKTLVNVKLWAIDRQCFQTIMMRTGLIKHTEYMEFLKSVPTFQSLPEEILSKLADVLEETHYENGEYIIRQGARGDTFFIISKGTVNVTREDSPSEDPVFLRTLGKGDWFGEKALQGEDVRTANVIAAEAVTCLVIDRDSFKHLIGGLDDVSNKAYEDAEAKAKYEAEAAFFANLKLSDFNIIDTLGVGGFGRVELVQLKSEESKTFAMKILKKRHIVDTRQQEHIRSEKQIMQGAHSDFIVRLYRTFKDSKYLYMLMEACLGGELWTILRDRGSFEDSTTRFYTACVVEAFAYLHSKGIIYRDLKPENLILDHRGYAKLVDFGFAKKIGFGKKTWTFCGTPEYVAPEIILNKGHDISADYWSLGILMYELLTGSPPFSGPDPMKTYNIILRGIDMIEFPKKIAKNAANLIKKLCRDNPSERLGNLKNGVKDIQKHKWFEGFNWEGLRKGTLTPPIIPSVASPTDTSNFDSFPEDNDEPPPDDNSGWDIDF
# [12] = biological target: T4, cGMP-dependent protein kinase 1 (Homo sapiens); details: at 10 µM
# [13] = biological target: T4, cGMP-dependent protein kinase 1 (Homo sapiens); details: at 1 µM; remark: listed apart in the source
# [14] = biological target: T4, cGMP-dependent protein kinase 1 (Homo sapiens); details: at 10 µM; remark: listed apart in the source
# [15] = biological target: T5, MAP kinase-activated protein kinase 5 (Homo sapiens) (UniProt Q8IW41); details: at 1 µM
# T5 sequence (whole entry): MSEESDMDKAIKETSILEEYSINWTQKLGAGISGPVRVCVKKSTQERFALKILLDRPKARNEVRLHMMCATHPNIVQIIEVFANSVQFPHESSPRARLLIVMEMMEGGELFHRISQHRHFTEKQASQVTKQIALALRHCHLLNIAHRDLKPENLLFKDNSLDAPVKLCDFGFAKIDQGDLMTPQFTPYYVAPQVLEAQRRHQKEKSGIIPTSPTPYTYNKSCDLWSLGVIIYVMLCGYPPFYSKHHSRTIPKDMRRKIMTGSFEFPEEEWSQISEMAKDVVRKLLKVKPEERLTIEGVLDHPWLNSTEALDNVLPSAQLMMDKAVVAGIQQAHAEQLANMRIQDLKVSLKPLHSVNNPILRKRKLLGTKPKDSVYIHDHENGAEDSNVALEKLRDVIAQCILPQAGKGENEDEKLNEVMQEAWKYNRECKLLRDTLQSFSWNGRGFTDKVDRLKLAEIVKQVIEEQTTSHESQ
# [16] = biological target: T5, MAP kinase-activated protein kinase 5 (Homo sapiens); details: at 10 µM
# [17] = biological target: Serine/threonine-protein kinase N2 (Homo sapiens) (UniProt Q16513); details: at 1 µM
# [18] = biological target: Serine/threonine-protein kinase N2 (Homo sapiens) (UniProt Q16513); details: at 10 µM
# [19] = biological target: Tyrosine-protein kinase FRK (Homo sapiens) (UniProt P42685); details: at 1 µM
# [20] = biological target: Tyrosine-protein kinase FRK (Homo sapiens) (UniProt P42685); details: at 10 µM
# Sequence of Tyrosine-protein kinase FRK (Homo sapiens) (P42685 whole entry): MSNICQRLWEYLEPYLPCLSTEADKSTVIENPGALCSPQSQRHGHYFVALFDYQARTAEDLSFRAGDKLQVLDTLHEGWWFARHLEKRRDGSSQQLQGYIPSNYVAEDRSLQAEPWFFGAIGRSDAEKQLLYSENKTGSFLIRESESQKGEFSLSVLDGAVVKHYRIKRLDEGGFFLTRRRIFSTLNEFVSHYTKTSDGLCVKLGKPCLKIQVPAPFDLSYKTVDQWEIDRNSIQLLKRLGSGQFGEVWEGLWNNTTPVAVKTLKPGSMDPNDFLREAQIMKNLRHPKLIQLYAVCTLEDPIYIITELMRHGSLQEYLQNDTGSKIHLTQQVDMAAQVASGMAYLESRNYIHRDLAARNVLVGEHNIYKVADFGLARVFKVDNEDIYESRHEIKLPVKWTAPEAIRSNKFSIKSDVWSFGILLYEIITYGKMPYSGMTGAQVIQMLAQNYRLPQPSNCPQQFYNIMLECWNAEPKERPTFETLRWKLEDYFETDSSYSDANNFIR
# Sequence of Protein kinase C theta type (Homo sapiens) (Q04759 whole entry, looked up): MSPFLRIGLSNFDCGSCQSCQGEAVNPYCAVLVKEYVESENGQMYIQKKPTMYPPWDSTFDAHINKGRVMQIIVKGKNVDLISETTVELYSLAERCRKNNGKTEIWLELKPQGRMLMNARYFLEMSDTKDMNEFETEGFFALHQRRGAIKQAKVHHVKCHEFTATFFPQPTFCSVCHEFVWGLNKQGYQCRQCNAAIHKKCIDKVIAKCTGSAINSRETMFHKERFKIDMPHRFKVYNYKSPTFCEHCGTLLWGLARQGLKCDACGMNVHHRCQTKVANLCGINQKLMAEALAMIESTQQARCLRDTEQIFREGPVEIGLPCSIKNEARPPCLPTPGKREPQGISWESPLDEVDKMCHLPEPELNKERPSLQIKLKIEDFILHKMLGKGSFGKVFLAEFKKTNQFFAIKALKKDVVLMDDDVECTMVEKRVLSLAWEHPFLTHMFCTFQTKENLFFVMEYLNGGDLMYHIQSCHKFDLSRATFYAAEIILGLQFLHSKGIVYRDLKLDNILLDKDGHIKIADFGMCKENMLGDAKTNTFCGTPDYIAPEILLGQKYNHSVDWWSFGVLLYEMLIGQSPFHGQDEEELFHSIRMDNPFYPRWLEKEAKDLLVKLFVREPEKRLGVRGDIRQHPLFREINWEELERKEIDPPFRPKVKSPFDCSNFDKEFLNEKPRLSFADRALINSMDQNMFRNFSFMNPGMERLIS
# Sequence of Protein kinase C eta type (Homo sapiens) (P24723 whole entry): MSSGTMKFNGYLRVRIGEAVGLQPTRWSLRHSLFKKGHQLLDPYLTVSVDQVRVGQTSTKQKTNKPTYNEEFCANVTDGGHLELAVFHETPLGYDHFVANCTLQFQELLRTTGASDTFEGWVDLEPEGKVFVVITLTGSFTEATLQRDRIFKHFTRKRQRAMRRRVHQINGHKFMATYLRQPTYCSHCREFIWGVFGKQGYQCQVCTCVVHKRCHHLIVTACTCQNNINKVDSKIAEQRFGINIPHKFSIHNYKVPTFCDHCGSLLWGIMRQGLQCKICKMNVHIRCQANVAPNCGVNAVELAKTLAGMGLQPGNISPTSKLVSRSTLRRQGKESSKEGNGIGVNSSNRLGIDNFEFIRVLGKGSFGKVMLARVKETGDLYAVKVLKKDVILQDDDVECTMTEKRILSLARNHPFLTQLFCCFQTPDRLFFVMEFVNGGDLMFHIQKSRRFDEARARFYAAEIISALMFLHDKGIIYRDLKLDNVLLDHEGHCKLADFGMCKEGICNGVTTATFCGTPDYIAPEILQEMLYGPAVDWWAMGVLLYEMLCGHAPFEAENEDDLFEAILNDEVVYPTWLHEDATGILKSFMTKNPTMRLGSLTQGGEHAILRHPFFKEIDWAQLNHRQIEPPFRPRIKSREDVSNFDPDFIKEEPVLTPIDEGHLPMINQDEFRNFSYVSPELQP
# Sequence of Serine/threonine-protein kinase N2 (Homo sapiens) (Q16513 whole entry, looked up): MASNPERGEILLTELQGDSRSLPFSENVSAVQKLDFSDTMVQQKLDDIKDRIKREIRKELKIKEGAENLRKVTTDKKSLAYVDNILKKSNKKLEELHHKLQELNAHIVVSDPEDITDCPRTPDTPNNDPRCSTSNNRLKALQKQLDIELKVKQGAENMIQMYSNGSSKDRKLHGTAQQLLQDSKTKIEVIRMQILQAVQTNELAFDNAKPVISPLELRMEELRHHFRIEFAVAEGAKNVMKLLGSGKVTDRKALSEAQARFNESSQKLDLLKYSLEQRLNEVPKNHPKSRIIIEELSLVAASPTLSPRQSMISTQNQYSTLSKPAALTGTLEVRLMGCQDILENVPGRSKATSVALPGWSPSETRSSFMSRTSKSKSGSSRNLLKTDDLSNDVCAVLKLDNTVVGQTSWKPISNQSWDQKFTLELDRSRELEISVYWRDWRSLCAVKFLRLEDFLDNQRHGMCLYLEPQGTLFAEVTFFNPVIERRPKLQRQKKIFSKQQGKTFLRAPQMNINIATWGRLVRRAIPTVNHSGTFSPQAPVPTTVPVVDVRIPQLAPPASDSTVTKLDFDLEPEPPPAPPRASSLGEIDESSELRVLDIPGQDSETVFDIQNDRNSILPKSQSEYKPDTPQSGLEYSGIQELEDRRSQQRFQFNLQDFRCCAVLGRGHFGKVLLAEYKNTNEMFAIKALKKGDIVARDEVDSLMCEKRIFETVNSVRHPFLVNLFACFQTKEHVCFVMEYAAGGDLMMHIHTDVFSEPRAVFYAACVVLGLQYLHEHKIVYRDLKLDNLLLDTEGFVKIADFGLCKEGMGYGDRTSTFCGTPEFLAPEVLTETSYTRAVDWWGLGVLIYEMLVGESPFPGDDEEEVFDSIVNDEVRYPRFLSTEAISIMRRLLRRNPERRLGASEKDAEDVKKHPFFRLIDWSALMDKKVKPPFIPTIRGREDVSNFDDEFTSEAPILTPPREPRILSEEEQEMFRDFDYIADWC
SMILES,residual activity [1] [%],residual activity [2] [%],residual activity [3] [%],residual activity [4] [%],residual activity [5],residual activity [6] [%],residual activity [7] [%],residual activity [8] [%],residual activity [9] [%],residual activity [10] [%],residual activity [11] [%],residual activity [12] [%],residual activity [13] [%],residual activity [14] [%],residual activity [15] [%],residual activity [16] [%],residual activity [17] [%],residual activity [18] [%],residual activity [19] [%],residual activity [20] [%]
O=C1Nc2cc(Br)ccc2/C1=C1/Nc2ccccc2/C1=N\O,76,74,87,75,110% (inactive),112,90,100,101,95,90,109,78,61,76,90,75,92,2,0
Nc1n[nH]c2nnc(-c3c(-c4ccccc4)nn4ccccc34)cc12,56,19,47,16,115% (inactive),100,56,12,96,49,95,104,92,76,104,101,91,76,99,46
CC(=O)O/N=C1\C(=C2\C(=O)Nc3cc(Br)ccc32)Nc2ccccc21,101,106,97,96,104% (inactive),103,85,–,104,102,101,112,102,76,105,–,98,79,17,1
